The values that follow come from PubChem BioAssay.

Assay [1] is described as follows: sensitizers of A549 cells to miR-34 induction, primary screen, imaging, A549 dox-inducible miR-34, nuclei and caspase counts (AID 1347080). Conditions: A549 miR-34 inducible, Hoechst nuclei count, 48 h.
Assay [2] can be described thus: survival rescue of mitochondrial mutant cells in low glucose, primary screen, MELAS cybrids, Rieske KO mouse fibroblasts, CellTiter-Glo (AID 1508586;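 active = mean z-score across replicates of 1.96 or higher in either the MELAS or the Rieske mutant cell line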;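 also: z relative to plate mean and SD of compound and empty wells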). (ATP-based viability assays read luminescence as a measure of living cells.)
Assay [3] can be described thus: viability rescue of complex I mutant cybrids, primary screen, cell-based, galactose medium, ATP luminescence (AID 1645843;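 active = z-score of at least 1.8 in each of two replicates, scored against plate mean and spread of sample wells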;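 also: positive z means more ATP and so rescue of galactose-driven cybrid death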). To be noted: complex I mutant cybrid cells, 72 h, stronger effect = higher value.
Assay [4] deals with NAD(+) hydrolase SARM1 (Homo sapiens) (UniProt Q6SZW1). As to the kind of experiment: SARM1 TIR NADase inhibitors, cell lysate, NAD-Glo luminescence (AID 1508614;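 active = compound whose remaining NAD level is above about 45 nM, limit read from the data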;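 also: higher remaining NAD means stronger inhibition of SARM1 NADase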). Conditions: SAM-TIR HEK293T lysate NADase, at 1 µM, stronger effect = higher value.
NAD(+) hydrolase SARM1 (Homo sapiens), sequence (Q6SZW1 whole entry, looked up, the tested form may be a part): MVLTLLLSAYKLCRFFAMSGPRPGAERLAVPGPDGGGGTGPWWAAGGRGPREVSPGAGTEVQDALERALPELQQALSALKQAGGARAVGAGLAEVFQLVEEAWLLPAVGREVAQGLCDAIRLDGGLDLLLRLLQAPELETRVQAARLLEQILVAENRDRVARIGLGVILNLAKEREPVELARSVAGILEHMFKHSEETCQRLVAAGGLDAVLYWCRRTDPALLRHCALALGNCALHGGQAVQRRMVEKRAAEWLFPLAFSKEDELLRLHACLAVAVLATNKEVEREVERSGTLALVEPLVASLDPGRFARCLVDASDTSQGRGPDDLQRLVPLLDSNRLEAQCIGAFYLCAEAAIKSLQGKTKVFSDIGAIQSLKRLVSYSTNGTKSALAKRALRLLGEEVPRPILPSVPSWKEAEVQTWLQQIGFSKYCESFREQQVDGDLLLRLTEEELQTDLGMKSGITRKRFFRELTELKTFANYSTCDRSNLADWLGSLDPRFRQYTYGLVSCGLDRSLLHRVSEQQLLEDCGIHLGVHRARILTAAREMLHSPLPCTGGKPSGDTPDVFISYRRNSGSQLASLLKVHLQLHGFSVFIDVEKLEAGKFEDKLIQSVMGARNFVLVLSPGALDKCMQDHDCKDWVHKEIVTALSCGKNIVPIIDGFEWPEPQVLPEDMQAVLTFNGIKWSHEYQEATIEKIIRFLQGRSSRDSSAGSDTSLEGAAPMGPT
Assay [5] deals with Mitogen-activated protein kinase 7 (Homo sapiens) (UniProt Q13164). In words: ERK5 transactivation activators in reporter cells, primary screen, cell-based, HTS (AID 1508626;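 active = luciferase signal above three times the same-plate solvent-only control wells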;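 also: luciferase driven by Gal4-ERK5 fusion binding five Gal4 sites before minimal TATA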). Conditions: HeLa Gal4-ERK5 transactivation, 18 h, at 5 µM, stronger effect = higher value.
Mitogen-activated protein kinase 7 (Homo sapiens), sequence (Q13164 whole entry, looked up, the tested form may be a part): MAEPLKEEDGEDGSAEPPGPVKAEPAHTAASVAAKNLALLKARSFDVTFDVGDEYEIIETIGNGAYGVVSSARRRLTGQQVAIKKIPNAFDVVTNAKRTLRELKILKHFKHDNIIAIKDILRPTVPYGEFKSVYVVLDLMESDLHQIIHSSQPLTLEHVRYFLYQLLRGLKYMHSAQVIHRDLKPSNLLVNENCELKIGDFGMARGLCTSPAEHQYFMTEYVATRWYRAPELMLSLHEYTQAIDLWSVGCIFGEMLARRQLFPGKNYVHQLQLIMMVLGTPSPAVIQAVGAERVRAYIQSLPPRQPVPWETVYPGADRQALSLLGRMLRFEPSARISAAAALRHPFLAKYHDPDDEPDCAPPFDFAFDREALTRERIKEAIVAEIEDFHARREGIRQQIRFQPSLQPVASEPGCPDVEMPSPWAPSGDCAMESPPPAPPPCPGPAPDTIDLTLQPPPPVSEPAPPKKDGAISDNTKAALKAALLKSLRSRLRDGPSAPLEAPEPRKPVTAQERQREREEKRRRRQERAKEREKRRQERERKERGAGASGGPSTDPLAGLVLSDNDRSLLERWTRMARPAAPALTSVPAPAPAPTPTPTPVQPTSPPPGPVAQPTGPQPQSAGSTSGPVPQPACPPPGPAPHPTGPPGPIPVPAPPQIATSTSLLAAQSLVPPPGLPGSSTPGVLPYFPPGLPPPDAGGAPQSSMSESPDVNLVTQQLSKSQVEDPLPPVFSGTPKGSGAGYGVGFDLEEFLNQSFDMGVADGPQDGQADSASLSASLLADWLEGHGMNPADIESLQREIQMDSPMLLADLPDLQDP
Assay [6] in a line: inhibitors of Cryptococcus chitosan production, flow cytometry, Cibacron Brilliant Red staining (AID 1347148; call rule not given here;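 also: compound exposure lasted three days at 37 degrees C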). Conditions: Cryptococcus neoformans chitosan, stronger effect = lower value; at 10 µM unless noted.
Assay [7] is described as follows: phospholipid biosynthesis inhibitors in animal cells, primary screen, cell-based, LOPAC library, screen 4 (AID 1347384; call rule not given here). Conditions: phospholipid biosynthesis inhibition screen, at 10 µM.
Setting [8] is: stronger effect = lower value, cell number ratio, induced over uninduced.
[9] abbreviates: measured here: relative caspase fold change +Dox/-Dox.
Where [10] appears, read: measured here: total cells with miR-34 induction, stronger effect = lower value.
Setting [11] is: measured here: total cells without miR-34 induction.
[12] abbreviates: MELAS cybrid survival, CellTiter-Glo 48 h, stronger effect = higher value.
Setting [13] is: Rieske KO mouse fibroblast survival, CellTiter-Glo 72 h.

Values joined by “and” are separate entries in the source; they are usually repeats but may differ in a detail not shown here. Equal entries are not always repeated. Active and inactive are the calls of the source.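 The calls were made as follows, unless noted: active = compounds whose cell count with miR-34 switched on is under 0.7 times the count with it off; inactive = the rest.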

Consider `COCc1c(C(C)C)nc(C(C)C)c(/C=C/[C@@H](O)C[C@@H](O)CC(=O)O)c1-c1ccc(F)cc1`, for which the fold change was 1.07 (inactive) in assay [1] (setting [8]) and 1.46 in assay [1] (setting [9]). In addition, the cell count was found to be 1320 in assay [1] (setting [10]) and 1240 in assay [1] (setting [11]). Besides, the z-score is -1.23 (inactive) in assay [2] (setting [12]), -0.402 in assay [2] (setting [13]) and -2.23 (inactive) in assay [3].

With `NC1CCN(c2nc3c(cc2F)c(=O)c(C(=O)O)cn3-c2ccc(F)cc2F)C1` (stereo not drawn), the fold change in assay [1] (setting [8]) is 0.986 (inactive) and 0.879 (inactive); in assay [1] (setting [9]), 1.53 and 1.43. Also, the cell count in assay [1] (setting [10]) was 9740 and 8420; in assay [1] (setting [11]), 9880 and 9570. The z-score is -0.38 (inactive) and 0.118 (inactive) in assay [2] (setting [12]); -2.21 and -0.244 in assay [2] (setting [13]); 0.62 (inactive) and -0.04 (inactive) in assay [3].

As for `Cc1cc2nc3c(=O)[nH]c(=O)nc-3n(C[C@H](O)[C@H](O)[C@H](O)CO)c2cc1C`, the results for the fold change in assay [1] (setting [8]) and in assay [1] (setting [9]) were 0.873 (inactive) and 1.61, respectively. Moreover, the results for the cell count in assay [1] (setting [10]) and in assay [1] (setting [11]) were 7920 and 9080, respectively. Moreover, the remaining NAD in assay [4] is 10 nM (inactive). The luciferase signal in assay [5] was 80 AU (inactive).

For `CC(=O)Nc1ccc(S(=O)(=O)Nc2ccc([N+](=O)[O-])cc2)cc1`, the fold change in assay [1] (setting [8]) was 0.908 (inactive); in assay [1] (setting [9]), 3.51. Besides, the cell count stood at 11400 in assay [1] (setting [10]) and 12500 in assay [1] (setting [11]). In addition, the remaining NAD in assay [4] was 10 nM (inactive). Besides, the luciferase signal in assay [5] is 24 AU (inactive).

Turning to `CCOC(N)=O`, the fold change in assay [1] (setting [8]) is 0.875 (inactive); in assay [1] (setting [9]) it was 3.55. For the same molecule, the figures for the cell count in assay [1] (setting [10]) and in assay [1] (setting [11]) were 11200 and 12800, respectively. Moreover, the remaining NAD in assay [4] is 10 nM (inactive). Besides, the luciferase signal in assay [5] is 24 AU (inactive).

With `O=C(O)c1cc(O)c(O)c(O)c1`, the fold change was 0.943 (inactive) in assay [1] (setting [8]) and 4.52 in assay [1] (setting [9]). Moreover, the cell count in assay [1] (setting [10]) was 11500; in assay [1] (setting [11]) it was 12200. In assay [4], the remaining NAD is 10 nM (inactive). The luciferase signal in assay [5] was 100 AU (inactive).

Regarding `Oc1c(Cl)cc(Cl)cc1Sc1cc(Cl)cc(Cl)c1O`, the fold change in assay [1] (setting [8]) was 0.771 (inactive); in assay [1] (setting [9]) it was 1.86. Moreover, the results for the cell count in assay [1] (setting [10]) and in assay [1] (setting [11]) were 8360 and 10800, respectively. Besides, the remaining NAD in assay [4] is 10 nM (inactive). In addition, in assay [5], the luciferase signal was 24 AU (inactive).

`NC[C@H]1O[C@H](O[C@H]2[C@H](O)[C@@H](O[C@H]3O[C@H](CO)[C@@H](O)[C@H](N)[C@H]3O)[C@H](N)C[C@@H]2N)[C@H](N)[C@@H](O)[C@@H]1O`: the values for the fold change in assay [1] (setting [8]) and in assay [1] (setting [9]) were 0.901 (inactive) and 2.25, respectively. For the same molecule, the cell count in assay [1] (setting [10]) was determined as 11700; in assay [1] (setting [11]), 13000. Also, the remaining NAD in assay [4] was 10 nM (inactive). Moreover, the luciferase signal in assay [5] was 76 AU (inactive).

For the molecule `CN(C)CCCSc1ccccc1NC(=O)/C=C/c1ccccc1`, the fold change is 0.891 (inactive) and 1.14 (inactive) in assay [1] (setting [8]); 0.895 and 0.508 in assay [1] (setting [9]). For the same molecule, the cell count in assay [1] (setting [10]) was 7810 and 9010; in assay [1] (setting [11]), 8770 and 7880. The z-score in assay [2] (setting [12]) is 0.109 (inactive); in assay [2] (setting [13]), -0.0543; in assay [3], -0.09 (inactive) and 0.525 (inactive).

Turning to `CO/N=C1\CN(c2nc3c(cc2F)c(=O)c(C(=O)O)cn3C2CC2)CC1CN` (stereo not drawn), the figures for the fold change in assay [1] (setting [8]) and in assay [1] (setting [9]) were 0.847 (inactive) and 1.93, respectively. Further, the cell count in assay [1] (setting [10]) amounted to 10700; in assay [1] (setting [11]), 12600. Moreover, the remaining NAD in assay [4] was 10 nM (inactive). Besides, the luciferase signal in assay [5] is 40 AU (inactive).

As to `CC(C)(Oc1ccc(CCNC(=O)c2ccc(Cl)cc2)cc1)C(=O)O`, the fold fluorescence in assay [6] was 9.76 [at 138.2 µM] (inactive). Moreover, the molecule was classed as inactive in assay [7]. Also, the z-score in assay [2] (setting [12]) was -0.161 (inactive) and 0.38 (inactive) and -0.46 (inactive); in assay [2] (setting [13]), -0.148 and 0.0926 and -0.592; in assay [3] it was 0.225 (inactive) and 0.83 (inactive). The remaining NAD in assay [4] is 10 nM (inactive). For the same molecule, the luciferase signal in assay [5] is 40 AU (inactive).

On to `O=c1c(-c2ccccc2)c1-c1ccccc1`, for which the fold change is 0.804 (inactive) in assay [1] (setting [8]) and 1.52 in assay [1] (setting [9]). Further, the figures for the cell count in assay [1] (setting [10]) and in assay [1] (setting [11]) were 4690 and 5830, respectively. Moreover, the z-score in assay [3] was -1.44 (inactive).

On to `Cc1cccc(C(=O)O)c1O`, for which the fold change in assay [1] (setting [8]) was 0.963 (inactive); in assay [1] (setting [9]), 0.915. Further, the cell count in assay [1] (setting [10]) stood at 8670; in assay [1] (setting [11]), 9000. Also, in assay [4], the remaining NAD was 10 nM (inactive). The luciferase signal in assay [5] is 68 AU (inactive).

With `CC(Cc1ccccc1)(NC(=O)CN)c1ccccc1` (stereo not drawn), the fold change is 0.999 (inactive) and 0.923 (inactive) in assay [1] (setting [8]); 2.09 and 0.645 in assay [1] (setting [9]). For the same molecule, the cell count in assay [1] (setting [10]) was 9240 and 8260; in assay [1] (setting [11]), 9260 and 8950. Besides, the z-score in assay [3] was 0.32 (inactive) and -0.22 (inactive).

Regarding `CC(C)NC[C@@H](O)COc1cccc2ccccc12`, the fold change was 0.945 (inactive) in assay [1] (setting [8]) and 0.937 in assay [1] (setting [9]). For the same molecule, the cell count worked out at 8050 in assay [1] (setting [10]) and 8520 in assay [1] (setting [11]). For the same molecule, the remaining NAD in assay [4] is 10 nM (inactive). In assay [5], the luciferase signal was 52 AU (inactive). Moreover, the z-score in assay [3] was 0.54 (inactive).

On to `COc1cc2c(cc1OC)-c1cc(=Nc3c(C)cc(C)cc3C)n(C)c(=O)n1CC2`, for which the fold fluorescence in assay [6] was 11.7 [at 123.3 µM] (inactive). Further, the molecule was classed as inactive in assay [7]. The z-score was 1.02 (inactive) in assay [2] (setting [12]); 1.81 in assay [2] (setting [13]); -0.95 (inactive) and -0.575 (inactive) and 0.465 (inactive) in assay [3].

For `Nc1ccc(C(=O)Oc2ccccc2)c(O)c1`, the fold change was 0.872 (inactive) in assay [1] (setting [8]) and 1.07 in assay [1] (setting [9]). Further, the cell count stood at 9720 in assay [1] (setting [10]) and 11100 in assay [1] (setting [11]). Besides, in assay [4], the remaining NAD was 10 nM (inactive). Besides, the luciferase signal in assay [5] was 84 AU (inactive).

On to `COc1cc(-c2ccc(=O)[nH]n2)ccc1OC(F)F`, for which the fold fluorescence in assay [6] was 7.45 [at 186.4 µM] (inactive). Moreover, the z-score in assay [2] (setting [12]) was 1.87 (inactive) and 1.14 (inactive); in assay [2] (setting [13]), -0.582 and -0.616; in assay [3] it was 0.03 (inactive) and -0.045 (inactive) and 0.53 (inactive).
